# From PubChem BioAssay
# Shown are actives, neighbours in structure and some others; about 1.7% of the full set was active somewhere.
# GLP1R inv ag: inverse agonists of human GLP-1 receptor. P43220. HEK293 GLP-1R CRE-luciferase, luminescence, 24 h; GLP-1R form is constitutively active. Potency, µM (titrated, usually from 38.3 µM), inactives show top-dose activity change, negative = inhibition, actives largely listed as inhibitors. 1.6% of 410,000 active; note: % is set by controls: 0 for no effect and ±100 for the full control effect; nearly all actives have a fitted effect of over 55% in size
# Target sequence (P43220 whole entry, looked up): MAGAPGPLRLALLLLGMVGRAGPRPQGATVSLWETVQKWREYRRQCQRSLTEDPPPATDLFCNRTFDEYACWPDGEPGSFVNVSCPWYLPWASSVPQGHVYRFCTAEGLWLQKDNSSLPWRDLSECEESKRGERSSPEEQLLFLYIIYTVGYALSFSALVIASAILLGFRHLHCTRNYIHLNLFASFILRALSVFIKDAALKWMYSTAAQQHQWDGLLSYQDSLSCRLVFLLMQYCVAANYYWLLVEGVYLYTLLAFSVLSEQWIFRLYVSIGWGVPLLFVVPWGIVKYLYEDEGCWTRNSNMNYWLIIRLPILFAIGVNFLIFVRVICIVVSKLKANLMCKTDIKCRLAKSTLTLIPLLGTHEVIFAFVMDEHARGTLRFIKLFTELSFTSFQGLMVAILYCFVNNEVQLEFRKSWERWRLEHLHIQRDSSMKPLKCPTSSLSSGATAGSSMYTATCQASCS
#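 GLP-1R inverse agonism mode: basal reporter luminescence in engineered HEK293 cells measured after one day of compound exposure at 37 deg C, with a 12 min room-temperature detection step.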
# GLP1R cytotox: cytotoxic in the GLP-1 receptor inverse agonist counter-screen; HEK293 cAMP-luciferase reporter cells, luminescence, 24 h; Potency, µM (top dose mostly 38.3 µM), inactives show at the top dose activity change, negative = inhibition, hits mostly inhibitors; 0.13% of 410,000 active;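 note: loss of luciferase light is scored as toxicity; % is set by controls: 0 for no effect and ±100 for the full control effect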
#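 Quantitative HTS format, 1536 wells, 200 cells/uL seeded. Compounds: 23 nL, 24 h, 37 °C. Detection: luciferase reagent, luminescence at 12 min RT; decreased signal taken as cytotoxic.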
# GLP1R ag: activates the human GLP-1 receptor. Potency, µM (highest dose often 45.6 µM), for the others: at the top dose activation, hits mostly activators. P43220. 0.007% of 380,000 active. HEK293 GLP-1R CRE-luciferase, luminescence, 4-6 h; cells express a hypersensitive GLP-1R form; note: % of control where 0% means no effect
# * hit, by the source's call; i = inactive; ? = inconclusive; nt = not tested or not shown. Calls come from the whole dose curve; as a rule, active = well fitted curve in the direction sought with a large enough effect; inconclusive = small, poorly fitted or top-dose-only effect, or another doubt; inactive = no such curve, though single readings can be large; an effect the other way counts as inactive or inconclusive. Potency is the fitted concentration of half-maximal effect.
SMILES,GLP1R inv ag,GLP1R cytotox,GLP1R ag
Cc1cccc(CS(=O)(=O)c2ncc(Cl)c(C(=O)NCc3ccc4c(c3)OCO4)n2)c1,8.9µM*,-8%,-15%
C=CCn1c(SCC(=O)Nc2c(C)n(C)n(-c3ccccc3)c2=O)nc2sc(C)c(-c3ccccc3)c2c1=O,3.2µM*,-3%,4%
O=C(c1ccc(Nc2nc3ccccc3n3nnnc23)cc1)N1CCN(c2ccc(F)cc2)CC1,14%,6%,nt
Cc1cc(C(F)(F)F)nn2cnnc12,52%,6%,-1%
Cc1cc2c(cc1C)NC(CC(=O)Nc1ccccc1SC(F)(F)F)C(=O)N2 (stereo not drawn),15%,16%,1%
COc1ccc(C(=O)NOCc2ccccc2)cc1,3.2µM*,2%,-7%
O=C(Nc1ccc2c(c1)OCCO2)c1cccc(Cl)c1Cl,11µM*,-12%,-2%
C(=N\N1CCN(C2c3ccccc3-c3ccccc32)CC1)/c1ccccn1,-13%,16%,-13%
Oc1ccc(-c2n[nH]c(C(F)(F)F)c2-c2ccccc2)c(O)c1,?,-9%,2%
O=C(NC1CCCC1)C(c1ccncc1)N(CCCN1CCOCC1)C(=O)c1ccc(-c2ccccc2)[nH]1 (stereo not drawn),1%,-5%,-10%
CCC(C)Sc1cccc(-c2nc3cc(C)ccn3c2NC2CCCCC2)c1 (stereo not drawn),5µM*,?,2%
Cc1cc(C)cc(NS(=O)(=O)c2ccc3[nH]cc(C(=O)NC4CCCCC4)c(=O)c3c2)c1,7.1µM*,-18%,nt
Cc1cc(C)cc(NC(=S)N=Nc2c(O)n(C)c3ccc(S(=O)(=O)N4CCOCC4)cc23)c1,?,?,1%
COC(=O)c1sc(-c2ccccc2)cc1NC(=O)Nc1ccccc1Cl,?,6%,nt
O=C1[C@H]2[C@@H](c3ccccc3)N[C@]3(CCCN(Cc4ccc(C(F)(F)F)cc4)C3=O)[C@H]2C(=O)N1Cc1ccccc1,11µM*,-1%,-4%
CCN1CC(CN(C)Cc2nc(-c3ccc(OC)c4ccccc34)oc2C)CC1=O (stereo not drawn),10µM*,?,15%
Cc1ccccc1-c1cc2nccc(-c3cc(Cl)ccc3O)n2n1,1%,1%,nt
CCOc1ccc(S(=O)(=O)N(CC)CC(=O)NC2CC2)cc1,10%,3%,2%
Cc1ccc2[nH]c3c(c2c1)CCCC3=O,15%,2%,2%
Cc1nc(C(=O)N2CCc3c([nH]c4ccccc34)C2c2ccccn2)cs1 (stereo not drawn),?,-15%,17%
CC(C)CC(OC(=O)c1ccco1)C(=O)NC1CCCC1 (stereo not drawn),-20%,7%,7%
CCc1ccc(-n2nc(C)c3c(C(=O)Nc4cccc(C(F)(F)F)c4)cc(C)nc32)cc1,2.2µM*,-27%,nt
COc1cc2ccccc2ccc1=NO,2.5µM*,-20%,-5%
CCN(CC)CCNC(=O)CCn1c(=O)c2cccn2c2cccnc21,11%,4%,nt
O=C(NC1CCN(C(=O)N2c3ccccc3Sc3ccccc32)CC1)c1ccco1,?,?,-8%
SMILES,GLP1R inv ag,GLP1R cytotox,GLP1R ag
CCOC(=O)C1=C(C)c2ccccc2N(C(=O)OC)C1(C)C(=O)OCC (stereo not drawn),10%,-15%,23%
CN1CCN(S(=O)(=O)c2ccc(N3CCN(S(=O)(=O)/C=C/c4ccccc4)CC3)nc2)CC1,7.9µM*,-14%,-3%
CCNC(=O)CON=C1c2ccccc2-c2ccccc21,?,-12%,?
COc1ccc(CN2CCN(CC3CC3)CC2CCO)c(C)c1C (stereo not drawn),4%,5%,-3%
Cc1cccc(C)c1NC(=O)c1ccc(-c2ccc(Cl)cc2Cl)o1,1.6µM*,-2%,-8%
O=C(Nc1nnc(C2CC2)s1)c1cncc(Br)c1,2%,3%,-4%
C=CCNC(=O)c1c(CSc2ccc(Cl)cc2)noc1C(=O)NCc1ccccc1,7.9µM*,2%,2%
COc1ccc2c(Cl)c(-c3nnc(SCC(N)=O)n3C)sc2c1,-8%,-25%,2%
COc1ccc(NC(=O)CS(=O)(=O)c2cn(CC(=O)N3CCOCC3)c3ccccc23)cc1,3%,-2%,11%
CCN(C(=O)CSc1nc2ccccc2nc1Cc1cccc(OC)c1)c1cccc(C)c1,11µM*,-4%,nt
COc1cc(C(=O)C(=O)N2CCN(c3ccccc3)CC2)cc2ccccc12,-10%,-2%,nt
CC(C)Oc1ccc(C(=O)N(Cc2ccco2)Cc2cccs2)cc1,?,-9%,nt
O=C(NCCc1ccccc1)C1CCN(c2ncnc3c2nc2n3CCCCC2)CC1,-14%,-4%,nt
Cc1cccc(OCc2nc(C#N)c(NCc3ccc4c(c3)OCO4)o2)c1,11µM*,-5%,4%
Cc1cc(C(=O)CSc2nc3ccccc3[nH]2)c(C)n1CC1CCCO1 (stereo not drawn),4µM*,-31%,-4%
CCC(C)(C)C1CCc2[nH]nc(C(=O)N/N=C(\C)c3ccco3)c2C1 (stereo not drawn),?,?,10%
COc1cccc(/C=C/c2ccc3cccc(O)c3n2)c1OC,?,?,23%
CN(C)CCNC(=O)c1cccc2[nH]c(-c3ccncc3)nc12,-15%,?,-16%
COc1ccccc1NC(=O)CSC1=Nc2ccccc2C2=NC(CC(=O)NCc3ccco3)C(=O)N12 (stereo not drawn),21%,-8%,nt
CC(C)c1ccc(NC(=O)c2cc(S(=O)(=O)NCc3ccccc3Cl)ccc2F)cc1,6.3µM*,?,nt
Cc1ccc(C(OCC(O)CNCc2ccc(F)cc2)c2ccccc2)cc1 (stereo not drawn),5.6µM*,?,-6%
CCN(CC)C(=O)C1=C(C)N(CCCN2CCCC2=O)C(=O)C(CC(=O)NCCCN(C)C)C1 (stereo not drawn),16%,-36%,0%
O=C1CN(C(=O)c2ccc(Br)o2)C(c2ccccc2)c2cc(Br)ccc2N1 (stereo not drawn),7.1µM*,-19%,-4%
CC1=CC2=NC(=O)/C(=C\c3cccn3CCOc3cccc(C)c3)C(=N)N2O1,10µM*,-4%,9%
COc1ccc(C(=O)NC(=S)Nc2ccc(S(N)(=O)=O)cc2)cc1,21%,3%,1%
SMILES,GLP1R inv ag,GLP1R cytotox,GLP1R ag
NC(=O)C1CCN(C(=O)CCC(=O)c2ccc(F)cc2)CC1,14%,3%,-6%
O=C(CSc1ccccc1)Nc1ccccc1N1CCOCC1,?,8%,13%
O=C(NC1CCN(C(=O)N2c3ccccc3Sc3ccccc32)CC1)c1ccccc1Cl,10µM*,-1%,-3%
CCCNS(=O)(=O)c1ccc(CCC(=O)Nc2cc(Cl)ccc2Oc2ccccc2)cc1,?,-12%,-5%
COc1ccc(N2CCN(C(C)C(=O)Nc3nnc(C)s3)CC2)cc1 (stereo not drawn),2%,2%,-1%
CCC(CC)C(=O)N(C)c1c(C)nc2c(OCc3ccccc3C(=O)OC)cccn12,-13%,5%,15%
CN1C[C@H]2c3ccccc3Oc3ccc(Cl)cc3[C@@H]2C1,nt,nt,13%
CCCCCCC1C(C#N)=C(N)OC2=C1C(=O)CC(C)(C)C2 (stereo not drawn),0%,7%,12%
CCN(CC)S(=O)(=O)c1ccc2oc(SCC(=O)NC3CC3)nc2c1,1%,18%,-7%
